Data: PubChem BioAssay (Tox21)
Results filed as inconclusive are left out. Values without a mark were called inactive. The source made the active and inactive calls. Calls come from the whole dose curve; as a rule, active = well fitted activation curve with a large enough effect in the repeat runs; inconclusive = weak or mixed curves; inactive = flat fitted curve, though single readings scatter.

Experiment: A CellTox Green Cytotoxicity Assay to monitor cytotoxicity in HepG2 cells - 8 hour (AID 1224890); note: nearly all actives have a fitted effect of over 45% in size
Settings: CellTox Green fluorescence; series mostly up to 76.8 µM; cytotoxicity increase: at the top concentration
From the text: National Center for Advancing Translational Sciences [NCATS]
NIH Chemical Genomics Center [NCGC]
U.S. Environmental Protection Agency [EPA]
National Institutes of Environmental Health Sciences [NIEHS]
National Toxicology Program [NTP]
Cell-based models are critical for drug discovery. Determining the natural cytotoxic effects resulting from test compounds is an essential research activity. A CellTox Green Cytotoxicity Assay to monitor cytotoxicity in real time of continues cell culture during 40 hours of the compound treatment was used to screen Tox21 10K library compounds in HepG2 cells. CellTox Green Cytotoxicity Assay is a nonlytic, homogeneous, biofluorescent method to measure cytotoxicity in cell culture after experimental manipulation. The assay system uses a proprietary asymmetric cyanine dye that is excluded from viable cells but preferentially stains the dead cell's DNA. […] Viable cells produce no appreciable increases in fluorescence. Therefore, the fluorescence signal produced by the binding interaction with dead cell DNA is proportional to cytotoxicity.
The mixture of HepG2 cell suspension and reagents were dispensed at 600cells/6 ul/well in 1536-well tissue culture treated black solid bottom plates using a Multidrop dispenser. After the assay plates were incubated at a 37 C/5% CO2 incubator for 5 hours, 23 nL of compounds dissolved in DMSO, positive and negative controls was transferred to the assay plate by a pintool work station. The plates were incubated at 37 C for 40 hours. The fluorescence intensity were measured at 0h, 8h, 16h, 24h, 32h and 40h time points using ViewLux plate reader during compound treatment.
% is set by controls: 0 for no effect and ±100 for the full control effect.

With `CCCCOC(=O)c1ccc(N)cc1` as the compound, how does the outcome read?
The outcome was “inactive”.

With `O=C1c2ccccc2CCc2ccccc21` as the compound, how does the outcome read?
The outcome was “inactive”.

Which outcome does the source give for `COc1ccc([N+](=O)[O-])cc1N` here?
The outcome was “inactive”.

For `O=S(=O)(O)c1ccccc1`, which outcome is on record?
The outcome was “inactive”.

Which outcome does the source give for `O=[N+]([O-])c1ccc2nc[nH]c2c1` here?
Its outcome is “inactive”.

For `Cc1ccc(S(=O)(=O)N=C=O)cc1`, which outcome is on record?
Its outcome is “inactive”.

Which outcome does the source give for `CC(C)OC(=O)COc1ccc(Cl)cc1Cl` here?
Its outcome is “inactive”.

With `O=C1C(c2[nH]c3ccccc3c2O)=Nc2ccccc21` as the compound, how does the outcome read?
Its outcome is “inactive”.

Which outcome does the source give for `CC1(C)OC[C@@H]2O[C@@]3(C(=O)O)OC(C)(C)O[C@H]3[C@@H]2O1` here?
The outcome was “inactive”.

With `N#Cc1ccccc1` as the compound, how does the outcome read?
The outcome was “inactive”.

For `O=C1CCCC1`, which outcome is on record?
Its outcome is “inactive”.

For `C=Cc1ccc(C)cc1`, which outcome is on record?
The outcome was “inactive”.

For `C[C@]12CCC(=O)C=C1CC[C@@H]1[C@@H]2[C@@H](O)C[C@@]2(C)[C@H]1CC[C@]2(O)C(=O)CO`, which outcome is on record?
The outcome was “inactive”.

With `OC1C(O)C(O)C(O)C(O)C1O` (stereo not given) as the compound, how does the outcome read?
The outcome was “inactive”.

Which outcome does the source give for `C=CCCCCCCCCC(=O)O` here?
The outcome was “inactive”.

Which outcome does the source give for `C=C(C)CNCC` here?
The outcome was “inactive”.

With `CC(CCO)CC(C)(C)C` (stereo not given) as the compound, how does the outcome read?
The outcome was “inactive”.

Which outcome does the source give for `CCCOC(=O)c1ccccc1` here?
The outcome was “inactive”.

For `C[Si]1(C)O[Si](C)(C)O[Si](C)(C)O[Si](C)(C)O1`, which outcome is on record?
The outcome was “inactive”.

Which outcome does the source give for `COC(=O)c1cccnc1` here?
Its outcome is “inactive”.

For `Nc1ccc(Cl)c(N)c1`, which outcome is on record?
The outcome was “inactive”.

With `CC(O)CC(C)(C)O` (stereo not given) as the compound, how does the outcome read?
Its outcome is “inactive”.

Which outcome does the source give for `CCCCCCCCCCCCCCCCO` here?
Its outcome is “inactive”.

For `O=C(OCC1CCC2OC2C1)C1CCC2OC2C1` (stereo not given), which outcome is on record?
Its outcome is “inactive”.

For `CCCCC(C=O)CC` (stereo not given), which outcome is on record?
Its outcome is “inactive”.

With `C=CC[N+](C)(C)CC=C` as the compound, how does the outcome read?
Its outcome is “inactive”.

For `CN(C)c1ccc(O)c2c1C[C@H]1C[C@H]3[C@H](N(C)C)C(=O)C(C(N)=O)=C(O)[C@@]3(O)C(=O)C1=C2O`, which outcome is on record?
Its outcome is “inactive”.

For `CCCCCCCCCCCCCCCC(=O)OC(C)C`, which outcome is on record?
Its outcome is “inactive”.

With `COc1ccc(C)cc1N` as the compound, how does the outcome read?
Its outcome is “inactive”.

With `C=CC(=O)OCCC(=O)O` as the compound, how does the outcome read?
The outcome was “inactive”.

Which outcome does the source give for `CC(=O)CC(C)(C)O` here?
The outcome was “inactive”.

With `CCNc1cccc(C)c1` as the compound, how does the outcome read?
The outcome was “inactive”.

With `CC1(C)CC(N)CC(C)(CN)C1` (stereo not given) as the compound, how does the outcome read?
Its outcome is “inactive”.

Which outcome does the source give for `COc1ccc(CCC(C)=O)cc1` here?
Its outcome is “inactive”.

For `CCNc1ccccc1`, which outcome is on record?
Its outcome is “inactive”.

With `CCOC(=O)n1ccn(C)c1=S` as the compound, how does the “cytotoxicity increase” value read?
Its value is -11%.

Which outcome does the source give for `CN(C)c1ccc(Cc2ccc(N(C)C)cc2)cc1` here?
The outcome was “inactive”.

Which outcome does the source give for `O=C(O)c1ccccc1C(=O)O` here?
The outcome was “inactive”.

For `COCCCN`, which outcome is on record?
The outcome was “inactive”.

Which outcome does the source give for `CC(=O)OCCOC(C)=O` here?
The outcome was “inactive”.
